From PubChem BioAssay
Unmarked numbers belong to inactive results. Activity calls are given as the source filed them.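 Rule for the calls: active = growth inhibition above 50% at the single 2 µM test dose, taken to imply half-maximal potency below 2 µM; inactive = the rest.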

Assay: antimalarial activity against Dd2 strain (AID 2302);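 note: 0% = DMSO untreated growth and 100% = chloroquine plus artemisinin killed control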
Conditions: P. falciparum Dd2 in RBCs, LDH growth readout, 72 h; at 2 µM; hits give high values

Compound	growth inhibition
c1cncc(Oc2ccc(Nc3ccnc4cc(-c5cccc(CN6CCCCC6)c5)ccc34)cc2)c1	100% (active)
CCCC(C)NC[C@@H](O)[C@H](Cc1ccccc1)NC(=O)c1cc(C2CCCC2)cc(N2CCCCS2(=O)=O)c1 (stereo partly specified)	99% (active)
O=C(Nc1ccc(Cl)cc1)Nc1cccc(-c2ccc(-c3nc4ccccc4[nH]3)cc2)c1	6%
CC(=O)c1ccc(NC(=O)Nc2ccc(N(C)c3ccnc(NC4CC4)n3)cc2)cc1	60% (active)
CCOc1c(N2CCN(CCCCNC(=O)c3ccc(NC(=O)c4ccc(Cl)cc4)cc3)CC2)ccc2ccccc12	45%
CCCCc1cc(NCc2ccncc2)nc(Nc2ccc(C)cc2)n1	59% (active)
Cc1ccc(F)c(C(=O)Nc2cccc(-c3nn4ccccc4c3-c3ccnc(Nc4cccc(F)c4)n3)c2)c1F	60% (active)
O=C(CSc1ccccn1)Nc1c(F)cccc1F	-5%
Cc1cccc2[nH]c(-c3ccc(-c4ccc(NC(=O)Nc5ccc(Cl)c(Cl)c5)cc4)s3)nc12	101% (active)
O=c1ccc2ncc(Cl)c3c2n1CC3CN1CCC(NCc2cc3c(cn2)OCCO3)CC1 (stereo unspecified)	29%
Cc1cc(-c2nc3cncc(-c4cccc(CN5CCCC5Cc5cccnc5)c4)c3n2C)nn1C (stereo unspecified)	73% (active)
C=C[C@]1(C)C[C@@H](OC(=O)NC(=O)C2CCN(C(=O)CSc3ccccc3)CC2)[C@]2(C)[C@H](C)CC[C@]3(CCC(=O)[C@H]32)[C@@H](C)[C@@H]1O	74% (active)
COc1ccc2c(c1)[nH]c1c(/C=C/c3ccc([N+](=O)[O-])cc3)nccc12	63% (active)
CN1CCN(CCCN(Cc2cccc(-c3ccc(CNCc4ccc5c(c4)OCO5)cc3)c2)C(=O)CCC2CCCC2)CC1	84% (active)
Cc1cc(N[C@@H](Cc2ccccc2)C(=O)NCc2cccc(F)c2)nc(NCCc2cccnc2)n1	40%
O=S(=O)(c1cc(Cl)c(Cl)cc1Cl)N1CCCCC(c2ccc(C(F)(F)F)cc2)=N1	99% (active)
COc1ccc(CCn2c(=N)c(C(=O)NCc3ccc(C)cc3)cc3c(=O)n4ccccc4nc32)cc1	16%
FC(F)(F)c1cccnc1N1CCC(Nc2nc3ccc(Cl)cc3[nH]2)CC1	39%

Compound	growth inhibition
CCOc1cccc2nc(NCCCNCc3ccc(Cl)c(Cl)c3)cc(NCCCNCc3ccc(Cl)c(Cl)c3)c12	58% (active)
O=[N+]([O-])c1ccc2ncnc(Nc3ccc(F)c(Cl)c3)c2c1	65% (active)
O=C(NCc1ccc(F)cc1)Nc1ccc(-c2cccc(-c3nc4ccc(F)cc4[nH]3)c2)cc1	99% (active)
Clc1ccc(-c2ccc(C=NNc3nc(Nc4ccccc4)nc(Nc4ccccc4)n3)o2)cc1Cl	75% (active)
COc1ccc(Nc2c3ccc(Cl)cc3nc3ccc(OC)cc23)cc1	99% (active)
CCC(C)NC(=O)CN1CN(c2ccccc2)C2(CCN(C(=O)c3ccc(C(C)(C)C)cc3)CC2)C1=O (stereo unspecified)	100% (active)
COc1ccc(C2CCN(CCCCNC(=O)c3ccc(NC(=O)c4ccc(Cl)cc4)cc3)CC2)c(C)c1	35%
O=C(NCCc1ccccc1)c1cc(-c2cccnc2)cnc1NCC1CC1	35%
Cc1nccc2c(NC(=O)N[C@@H]3CCN(c4ncc(C(F)(F)F)cc4Br)C3)cccc12	27%
Nc1cccc(CNCc2cccc(-c3cccc(-c4nc5ccc(C(F)(F)F)cc5[nH]4)c3)c2)c1	96% (active)
CC1CN=C(c2cccc(NC(=O)Nc3cccc(C4=NCC(C)N4)c3)c2)N1 (stereo unspecified)	98% (active)
COc1ccc(-c2ccc(CN(C)C3CCC(NC(=O)c4cc5ccccc5[nH]4)CC3)cc2)cn1 (stereo unspecified)	2%
N#Cc1ccc(-c2ccc(C(=O)NC3CCN(CCN4CCC(c5cn(CCO)c6ccccc56)CC4)CC3)cc2)cc1	79% (active)
COc1ccc(S(=O)(=O)Nc2cc(C)cc(Br)c2OC)cc1N1CCN(C(=O)C(Cl)(Cl)Cl)CC1	66% (active)
CC(C)CNCc1ccc(-c2ccccc2CN(C(=O)NCCc2ccccc2)C2CCN(Cc3ccccc3)CC2)cc1	94% (active)
c1ccn2c(Sc3ncnc4sccc34)ncc2c1	100% (active)
CC(Oc1ccc(NC(=O)c2cccs2)cc1)C(=O)c1ccc(Cl)cc1 (stereo unspecified)	83% (active)
Cc1cc(NCCC(=O)Nc2ccccc2)nc(NCCc2ccccc2)n1	8%
